Data as given in PubChem BioAssay AID1851 (National Center for Advancing Translational Sciences (NCATS), 2009).
The whole screen tested about 16,000 compounds, of which about 5,100 (32%) were called active. Roughly 25% stayed inconclusive and do not appear here. This is one part of the list. Unmarked numbers belong to inactive results. Calls follow the shape of the dose curve; as a rule, active = well fitted curve in the direction sought with a large enough effect; inconclusive = small, poorly fitted or top-dose-only effect, or effect the other way; inactive = no such curve, though single readings can be large or run the other way.

molecular target: Cytochrome P450 3A4 (Homo sapiens) (UniProt P08684); assay: Cytochrome panel assay with activity outcomes; conditions: recombinant CYP, pro-luciferin dealkylation, luminescence, p450-cyp3a4; series mostly up to 57.1 µM; activity, negative = inhibition: at the top concentration
Sequence (P08684 whole entry, looked up): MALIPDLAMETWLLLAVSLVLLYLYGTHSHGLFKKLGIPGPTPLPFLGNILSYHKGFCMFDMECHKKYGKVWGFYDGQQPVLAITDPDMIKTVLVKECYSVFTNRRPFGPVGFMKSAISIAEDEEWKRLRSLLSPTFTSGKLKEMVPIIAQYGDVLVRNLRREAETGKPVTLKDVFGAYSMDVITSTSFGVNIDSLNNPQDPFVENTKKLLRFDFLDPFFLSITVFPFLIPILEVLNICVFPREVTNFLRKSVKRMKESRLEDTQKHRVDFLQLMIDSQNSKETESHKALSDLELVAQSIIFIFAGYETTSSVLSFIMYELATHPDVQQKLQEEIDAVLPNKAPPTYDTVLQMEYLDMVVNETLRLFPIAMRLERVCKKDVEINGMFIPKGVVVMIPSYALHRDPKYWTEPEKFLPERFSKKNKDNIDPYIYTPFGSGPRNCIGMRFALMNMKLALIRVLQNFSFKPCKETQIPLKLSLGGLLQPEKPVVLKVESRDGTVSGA
% is scaled to controls: 0 for no effect and ±100 for the full control effect.

SMILES | AC50 | activity, negative = inhibition
O=C(c1ccco1)N1CCC[C@@]2(CCN(c3ccccc3)C2)C1 | 12.6 µM (active) | –
Cc1ccc(S(=O)(=O)NCC(=O)N(CC(=O)NCc2ccco2)Cc2cccs2)cc1 | 4.47 µM (active) | –
O=C(CN(Cc1ccccc1)S(=O)(=O)c1ccc2c(c1)OCCO2)N/N=C/c1ccc(F)cc1 | – | 0.145% [at 2.29 µM]
COc1cc(/C=C(/C#N)c2nc3ccccc3[nH]2)ccc1OCC(=O)Nc1ccccc1C | 1.26 µM (active) | –
CN1CCN(c2ncnc3ccc(-c4ccc5c(c4)OCO5)cc23)CC1 | 7.94 µM (active) | –
Clc1ccc(C(c2nnnn2C2CCCC2)N2CCN(Cc3ccncc3)CC2)cc1 (configuration not stated) | 2 µM (active) | –
Cc1noc(C)c1-c1ccc2ncnc(N3CCN(C)CC3)c2c1 | 25.1 µM (active) | –
CCC(C)NC(=O)NC(=O)N(C1CCCCC1)S(C)(=O)=O (configuration not stated) | – | 4.9%
CC[N+](CC)(CC(=O)Nc1c(C)cccc1C)Cc1ccccc1 | – | -19.7% [at 25.6 µM]
Cn1cccc1C(=O)N1CCC2(CC1)CCN(c1cccc(-c3ccccc3)c1)CC2 | – | 32.4%
Cc1ccc(NC(=O)C2(NC(=O)c3cccc(N4C(=O)CSC4c4ccccc4)c3)CCCCC2)cc1 (configuration not stated) | 2.82 µM (active) | –
COc1ccc(/C=C(/C(=O)Nc2ccccc2C(=O)NC(C)C)c2ccccc2)cc1 | 11.2 µM (active) | –
O=C(NCCOC12CC3CC(CC(C3)C1)C2)c1cccc(Br)c1 | – | -3.19% [at 2.29 µM]
CC(C)(N=NC(C)(C)C1=NCCN1)C1=NCCN1 | – | -8.65% [at 11.4 µM]
CN1CCc2ccccc2[C@@H]1Cc1ccccc1NC(=O)c1sc2ccccc2c1Cl | 1.58 µM (active) | –
CCN(CC)c1cc(C)c2cc(NC(=O)CNC(C)=O)ccc2n1 | – | -3.72% [at 11.4 µM]
NC1(C(=O)O)CC(C(=O)O)C1 (configuration not stated) | – | -11.5%
CCNC(=O)c1c(NC(C)=O)sc2c1CCCC2 | – | -23%
O=C(N/N=C\c1cn(-c2ccccc2)nc1-c1ccccc1)c1ccc2c(c1)OCO2 | 1.58 µM (active) | –
COc1cccc(CNC(=O)C2CCN(S(=O)(=O)N3CCCCC3)CC2)c1 | 22.4 µM (active) | –
O=C(O)c1ccccc1Nc1ccccc1 | – | 10.2%
COc1ccc(C(=O)[C@H](Br)[C@H](Br)C(=O)O)cc1 | – | 3.56% [at 11.4 µM]
CC(C)Cn1c(-c2nn(C)cc2Cl)n[nH]c1=S | – | -22%
CCNc1nc(NCC)nc(N(C)N)n1 | – | -10.2%

SMILES | AC50 | activity, negative = inhibition
Cc1cccc(C)c1NC(=S)NC(=O)CCc1ccccc1 | 12.6 µM (active) | –
COc1cc(/C=C(\C#N)C(N)=O)cc(CSc2nc3ccccc3s2)c1O | 3.98 µM (active) | –
O=C(Nc1ccc(Cl)cc1)OCc1cc(-c2ccccc2)on1 | – | -7.05%
Cc1ccc(C(=N)c2ccccc2Cc2cccc3ccccc23)c2ccccc12 | 3.98 µM (active) | –
O=C(Nc1cccn(Cc2ccc(F)cc2)c1=O)NC1CCCCC1 | 15.8 µM (active) | –
COC(=O)N1CCC2(CC1)CN(C(=O)Nc1ccccc1)C2 | inactive | –
COC(=O)[C@@]1(Cc2ccc(OC)cc2)[C@H]2c3cc(C(=O)N4CCCC4)n(CCc4c[nH]c5cc(F)ccc45)c3C[C@H]2CN1C(=O)c1ccccc1 | 1.26 µM (active) | –
Cc1ccc(-n2[nH]c(=O)c3cccnc32)cc1 | – | -5.23%
Cc1ccc(S(=O)(=O)Nc2ccccc2C(=O)c2ccc(C)c(C)c2)cc1 | – | -2.65% [at 11.4 µM]
CCCS(=O)(=O)N1CCCC(C(=O)NCCCN2CCN(c3cccc(Cl)c3)CC2)C1 (configuration not stated) | – | -22.1%
CC(C)=NOC[C@@H](O)COCc1ccco1 | – | -14.7% [at 11.4 µM]
COc1ccc(O[C@H]2C=C[C@@H](c3ccccc3)O[C@@H]2CO/N=C(\C)CCN2CCCCc3nc(C)c(C)cc32)cc1 | 3.98 µM (active) | –
O=C(O)/C(Cc1ccc([N+](=O)[O-])cc1)=N/O | – | -11.6% [at 11.4 µM]
O=C(O)c1nn(-c2ccccc2)ccc1=O | – | -15.6% [at 11.4 µM]
CCNc1ncc2nc(CCc3ccccc3)c(=O)n(CCC#N)c2n1 | 15.8 µM (active) | –
Cc1ccc(NC(=O)CCC(=O)NNS(=O)(=O)c2ccccc2)c(C)c1 | – | 21.8% [at 2.29 µM]
CCN1C(=O)[C@H]2[C@H]3[C@H](O)[C@H](O)C/C(=N/O[C@@H]4O[C@@H](COC(C)=O)[C@@H](OC(C)=O)[C@@H](OC(C)=O)[C@H]4OC(C)=O)[C@@H]3CC[C@@H]2C1=O | – | -19.3% [at 11.4 µM]
CCCCn1nnnc1SCC(=O)N1CCCC1 | – | -11.6%
CC(C)=NOCc1ccc(-c2cc(-c3ccccc3)no2)cc1 | – | 5.94% [at 11.4 µM]
COC(=O)[C@@]1(Cc2ccccc2)[C@H]2c3cc(C(=O)N4CCCC4)n(CC4CC4)c3C[C@H]2CN1C(=O)c1ccccc1 | 3.16 µM (active) | –
Cc1ccc(N=C/C(C(=O)C(F)(F)F)=C(\O)c2cccs2)cc1 | 12.6 µM (active) | –
CCOc1cc(NC(=S)Nc2cccc(C)c2)c(OCC)cc1NC(=O)CC(C)C | 11.2 µM (active) | –
CC(C)NC(=O)/C(=N\O)c1ccccc1 | inactive | –
